Measurements reported in article PMC4552634, “A New Set of Chemical Starting Points with Plasmodium falciparum Transmission-Blocking Potential for Antimalarial Drug Discovery” (PLoS ONE, 2015).
In all, about 13,000 compounds went through this assay and about 3,200 (25%) showed an effect of 50% or more. The list shows a part of the results.

These molecules were tested on P. falciparum stage V gametocytes. Conditions: 48 h, 5 µM; inhibitor.
Design: BacTiter-Glo ATP luminescence viability of purified stage V gametocytes in 384-well plates, per cent inhibition versus DMSO

Row | SMILES | % Inhibition [%]
1 | Cc1cc2c(NC(=O)NC3CCN(CCc4ccccc4Cl)CC3)cccc2cn1 [TCMDC-141800] | -1.237
2 | C[C@@]12C[C@@H](Nc3nc(NCCc4ccc(O)cc4)nc(N4CCNCC4)n3)C[C@@H](C1)c1cccc(Cl)c1O2 [TCMDC-134047] | -6.304
3 | COc1cccc2cc(C(=O)N[C@@H](CC(C)C)C(=O)N[C@H](/C=N/NC(=O)c3ccccc3)Cc3cnc[nH]3)oc12 [TCMDC-135820] | 40.86
4 | COc1ccc(CNC2CCN(C)CC2)cc1-c1ccc(S(=O)(=O)NC2CCC2)c(F)c1 [TCMDC-132263] | 28.54
5 | CCn1c(C(C)C)cc2c3c(N)nc(N)nc3ccc21 [TCMDC-137856] | 56.38
6 | CC(=O)Nc1cccc(C(=O)Nc2cccc(-c3ccc(-c4nc5ccc(F)cc5[nH]4)cc3)c2)c1 [TCMDC-132139] | -25.67
7 | CCOc1cc(C(=O)NCCN2CCCCC2)ccc1-c1nc2ccc(Cl)cc2[nH]1 [TCMDC-140913] | 5.667
8 | CSC1=NC(=Nc2c(C)cccc2C)C2(CCCCC2)N1c1ccccc1Cl [TCMDC-124143] | 13.06
9 | O=C(/C=C/c1ccc(Cl)c(Cl)c1)NCCCCCN1CCC(NC(=O)Nc2cc(Cl)nc(Cl)c2)CC1 [TCMDC-135889] | -21.96
10 | Cc1sc2nc(CSc3ccccc3)nc(N3CCN(CC(=O)NC4CC4)CC3)c2c1C [TCMDC-125266] | 47.29
11 | O=C(Nc1ccccc1N1CCOCC1)c1ncoc1-c1ccccc1C(F)(F)F [TCMDC-123538] | -21.73
12 | O=c1cc(NCCCNCc2cccc(Oc3ccccc3)c2)[nH]c2ccccc12 [TCMDC-139309] | 31.54
13 | CCc1ccc(CN2CCC(CNC(=O)c3cc(-c4cccc(C(F)(F)F)c4)cs3)C2)cc1 (stereo not drawn) [TCMDC-134430] | 102.1
14 | CC(C)(C)c1ccc(N2C(N)=NC(N)=NC2(C)C)cc1Cl [TCMDC-137710] | 44.95
15 | COc1ccc(-c2cc(Nc3nc(-c4cccc(Cl)c4)nc4ccccc34)ccn2)cc1 [TCMDC-138867] | -54.58
16 | O=C(CN(c1cccc(C(F)(F)F)c1)S(=O)(=O)c1ccc(Cl)cc1)NCCC(c1ccccc1)c1ccccc1 [TCMDC-136712] | 5.637
17 | Cc1ccc(C)c2c1[nH]c1ccc(C3=NCCN3)cc12 [TCMDC-137683] | 24.52
18 | O=C(c1ccc(Cl)cc1Cl)N1CCCC(C(F)(F)F)C1 (stereo not drawn) [TCMDC-123721] | 22.72
19 | CCNc1cc(C(=O)N[C@@H](Cc2ccccc2)[C@H](O)CNCc2cccc(-c3cncnc3)c2)cc(N2CCCC2=O)c1 [TCMDC-141687] | 18.59
20 | FC(F)(F)Oc1ccc(Nc2cc(-c3ccncc3)nc(-c3cccnc3)n2)cc1 [TCMDC-125416] | 22.38
21 | Cc1cc(OCCCN2CCCCC2)ccc1NC(=O)COc1ccc(Cl)cc1C(=O)c1cc(C#N)cc(C(F)(F)F)c1 [TCMDC-134827] | 50
22 | CCN(CCNC(=O)Nc1cc(C(F)(F)F)cc(C(F)(F)F)c1)c1cccc(C)c1 [TCMDC-140386] | -30.95
23 | O=C(Cc1cnc[nH]1)Nc1cccc(-c2ccc(-c3nc4ccc(C(F)(F)F)cc4[nH]3)cc2)c1 [TCMDC-136952] | -24.24

Row | SMILES | % Inhibition [%]
24 | c1ccc(CNCc2cccc(-c3ccc(-c4nc5ccccc5[nH]4)cc3)c2)cc1 [TCMDC-132700] | 26.72
25 | CCN(CCCN1CCCCC1)c1cc(C)nc(Nc2ccc(C(F)(F)F)cc2)n1 [TCMDC-132435] | 28.95
26 | COc1ccc(OCC(=O)Nc2cc(-c3nc4ccccc4[nH]3)ccc2Cl)cc1 [TCMDC-125425] | -8.801
27 | COc1ccc(CNCc2ccc(-c3ccc(CNCCc4ccccc4)cn3)cc2)cn1 [TCMDC-141647] | 26.41
28 | CN(CCN1CCC(c2c[nH]c3ccccc23)CC1)c1ccc(-c2nc3cc(Cl)c(Cl)cc3[nH]2)cc1 [TCMDC-139373] | 50.88
29 | COc1ccc(-c2cccc(NC(=O)c3cccc(F)c3)c2)cc1CN1CCCN(C)CC1 [TCMDC-132619] | 89.96
30 | CCOC(=O)c1ccc(NC(=O)Nc2ccc(-c3cccc(-c4nc5ccccc5[nH]4)c3)cc2)cc1 [TCMDC-133270] | -42.41
31 | COc1ccc2[nH]cc(C3CCN(CCCCNC(=O)c4ccc(NC(=O)c5ccc(Cl)cc5)cc4)CC3)c2c1 [TCMDC-138328] | -10.4
32 | CC1CCN(CC[C@H]2CCCN2S(=O)(=O)c2cccc(NC(=O)c3cc4ccccc4s3)c2)CC1 [TCMDC-141077] | -68
33 | Cc1cccc2[nH]c(=O)c([N+](=O)[O-])c(O)c12 [TCMDC-131384] | -28.29
34 | COc1ccc2nc(-c3cc(-c4ccc(NC(=O)C(C)C)cc4)cnc3N)[nH]c2c1 [TCMDC-135322] | 10.64
35 | CON=Cc1ccn(-c2ccc(O)c3c2C[C@H]2C[C@H]4[C@H](N(C)C)C(=O)C(C(N)=O)=C(O)[C@@]4(O)C(=O)C2=C3O)c1 [TCMDC-138646] | 4.088
36 | Cc1cc(Cl)c(S(=O)(=O)N(C)c2ccccc2)cc1OCC(=O)NC1CCCCC1 [TCMDC-124368] | -27.39
37 | NCCCNc1nc(Nc2cccc(C(N)=O)c2)c2c(=O)[nH]ccc2n1 [TCMDC-135053] | 0.6256
38 | Cn1c(Sc2ncnc3sccc23)nc2ccccc21 [TCMDC-124514] | 74.1
39 | CCOc1ccc(OCCCON2C(N)=NC(N)=NC2(C)C)cc1 [TCMDC-131735] | -0.1444
40 | Cc1ccc(C(=O)Nc2cccc(CN3CCCN(Cc4ccc(O)cc4)CC3)c2)s1 [TCMDC-141858] | 30.58
41 | OC(CNc1ccnc(Nc2cccc(CCN3CCOCC3)c2)n1)c1ccccc1 (stereo not drawn) [TCMDC-136463] | 12.7
42 | Cc1cc(CN2CCN(CCOC(c3ccccc3)c3ccccc3)CC2)ccc1O [TCMDC-135695] | -7.709
43 | O=C(NCc1ccccc1)c1ncn(CCCN2CCC(N3CCCC3)CC2)c1-c1ccc(Cl)c(Cl)c1 [TCMDC-135228] | 91.41
44 | O=C(CN1CCC(NCc2cnc(-c3ccc(Cl)cc3)[nH]2)CC1)N1CCc2ccccc21 [TCMDC-138589] | 28.41
45 | CN(C)Cc1cccc(-c2ccc(NC(=O)c3ccc4c(=O)n(Cc5cnn(C)c5)cnc4c3)cc2)c1 [TCMDC-132370] | -68.25
46 | O=C(NCCCCCN1CCC(c2c[nH]c3ccccc23)CC1)Nc1ccc(Cl)cc1Cl [TCMDC-139166] | -62.24

Row | SMILES | % Inhibition [%]
47 | O=C(/C=C/c1ccc(Cl)c(Cl)c1)NCCCCCN1CCC(NC(=O)Nc2cccc(Cl)c2)CC1 [TCMDC-135711] | 59.36
48 | Cc1cccc2c(C3CCN(CC4CCC(NC(=O)/C=C/c5ccc(Cl)c(Cl)c5)CC4)CC3)c[nH]c12 (stereo not drawn) [TCMDC-139639] | 73.81
49 | CCc1cccc(-n2c(=O)c3cccnc3n2CC(=O)NCc2ccccc2Cl)c1 [TCMDC-125159] | 19.11
50 | CC[C@H](C)CNC(=O)c1cncc(-c2ccc(CNCCOc3ccccc3)cc2)c1 [TCMDC-134239] | -0.3321
51 | CC(O)CNc1nc2ccccc2n1CC(=O)Nc1cccc(C(=O)Nc2cccc(C(F)(F)F)c2)c1 (stereo not drawn) [TCMDC-124335] | 86.13
52 | CC(Sc1n[nH]c(-c2cccs2)n1)C(=O)c1c[nH]c2ccccc12 (stereo not drawn) [TCMDC-125010] | 53.42
53 | O=C(CC1SC(N2N=C(c3cccs3)CC2c2ccccc2)=NC1=O)Nc1ccc(Cl)cc1 (stereo not drawn) [TCMDC-124762] | 14.18
54 | CN1C(=CC(=O)NC(=O)c2ccccc2)C(C)(C)c2ccccc21 [TCMDC-136649] | 14.63
55 | CN(C)CCOc1ccc(-c2cc(-c3ccncc3)c(-c3ccc(Cl)c(O)c3)o2)cc1 [TCMDC-141227] | 36.77
56 | Cc1c(F)cc(C(=O)NC2CC2)cc1-c1ccc2c(c1)c(C)nn2S(=O)(=O)c1cccs1 [TCMDC-135260] | 59.41
57 | OC1CCCN(Cc2cccc(-c3ccc(-c4nc5ccccc5[nH]4)cc3)c2)C1 (stereo not drawn) [TCMDC-133817] | -22.44
58 | CC(=O)Nc1ccc(OCCN(Cc2ccccc2C(F)(F)F)c2ccc(C#N)c(C(F)(F)F)c2)cc1 [TCMDC-132802] | 0.1764
59 | CCN(CC)c1nc(N)c2c(N)nc3c(c2c1C#N)C(=O)CN3Cc1ccccc1 [TCMDC-125024] | 94.19
60 | Cc1ccc(Nc2nc3cc(N(C)c4ccnc(Nc5cccc(CS(C)(=O)=O)c5)n4)ccc3o2)cc1 [TCMDC-141956] | -42.21
61 | C#CC[C@@H](NC(N)=O)C(=O)O [TCMDC-131404] | -1.405
62 | CS(=O)(=O)CCNCc1cccc(-c2cc3nccc(Nc4ccc(Oc5ccccc5)cc4)c3cc2Cl)c1 [TCMDC-138462] | -8.797
63 | Cc1cccc(N2CCN(C3CCC(NC(=O)c4cc5ccccc5[nH]4)CC3)CC2)c1C (stereo not drawn) [TCMDC-132891] | -4.538
64 | COc1cc(CNC[C@@H](O)[C@H](Cc2ccccc2)NC(=O)c2cc(C3CCCC3)cc(N3CCCS3(=O)=O)c2)cc(OC)c1 [TCMDC-134560] | 26.15
65 | Fc1cc(Cl)ccc1Nc1ccnc2cc(-c3ccc(CN4CCNCC4)o3)ccc12 [TCMDC-138394] | 83.09
66 | CN(C)Cc1cccc(-c2ccc(NC(=O)c3ccc4c(=O)n(CCN5CCCCC5)cnc4c3)cc2)c1 [TCMDC-132362] | 105.2
67 | CC1CN(CCCn2c3ccccc3c3ccc(C(=O)CCCN(C)C)cc32)CC(C)N1 (stereo not drawn) [TCMDC-137742] | 88.42
68 | Cc1c(CCNC(=O)CCCN2CC(C)CC(C)C2)c2ccccc2n1C (stereo not drawn) [TCMDC-131457] | 10.13
69 | COc1ccc2nccc([C@@H](O)CN3CCC(NCc4cc5cccc(OCc6ccccc6)c5[nH]4)CC3)c2c1 [TCMDC-141117] | 10.73
